Among the data in PubChem BioAssay (EPA / NIEHS) are outcome and AC50 values, retold here.

A short description of experiment [1]: ATG_CRE_CIS: Attagene CIS-FACTORIAL HepG2 Assay for human cAMP Responsive Element (CRE) binding protein 3 (AID 2282926). The following applies: HepG2 CRE cis-reporter, Attagene multiplexed mRNA; actives raise or lower the signal. In outline:
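Induced reporter mRNA from a CRE cis element, measured in HepG2 among many multiplexed units at 24 h. Detection used RT-PCR plus capillary electrophoresis of fluorescent fragments; DMSO served as negative control.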

Experiment [2] has as its target CCAAT/enhancer-binding protein beta (Homo sapiens) (UniProt P17676). Nature of the experiment: ATG_C_EBP_CIS: Attagene CIS-FACTORIAL HepG2 Assay for human CCAAT/Enhancer Binding Protein (C/EBP) beta (AID 2282927). The following applies: HepG2 Attagene cis-factorial transcription factor reporter; actives raise or lower the signal. In outline: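 Following a 24 h incubation with test chemical, transfected HepG2 cells yielded RNA whose reporter transcripts were quantified by RT-PCR and fluorescent capillary electrophoresis, with DMSO serving as baseline for bidirectional fitting.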

The nature of experiment [3]: ATG_CMV_CIS: Attagene CIS-FACTORIAL HepG2 Assay for human CMV (Internal Marker) (AID 2282928).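 Also: endpoint acts as a background internal control marker rather than a target.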 The following applies: HepG2 CMV promoter reporter, transcription factor profiling; actives raise or lower the signal. The method in brief: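 Fluorescence intensity of RT-PCR-derived reporter fragments, resolved by capillary electrophoresis, gives the signal. HepG2 liver cells bearing transfected cis-element reporters were treated 24 h; activity in either direction was fit relative to DMSO-treated controls.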

A short description of experiment [4]: ATG_DR4_LXR_CIS: Attagene CIS-FACTORIAL HepG2 Assay for human Liver X Receptor (LXR), DR4 submotif (AID 2282929). As to conditions: HepG2 Attagene DR4 cis-reporter, mRNA transcription; actives raise or lower the signal. The method in brief: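 HepG2 cells were transiently transfected with multiple cis-regulated reporter units and dosed for 24 hours. The DR4 reporter mRNA was quantified by RT-PCR, 6-FAM labelling and capillary electrophoresis. Bidirectional fits used DMSO as baseline.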

For experiment [5], the target named is Aryl hydrocarbon receptor (Homo sapiens) (UniProt P35869). Nature of the experiment: ATG_Ahr_CIS: Attagene CIS-FACTORIAL HepG2 Assay for human Aryl Hydrocarbon Receptor (Ahr) (AID 2282930). The following applies: HepG2 AhR cis-factorial reporter transcription; actives raise or lower the signal. In outline: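 Values derive from bidirectional fitting against DMSO negative control. Underlying signal: cis-element reporter mRNA in transiently transfected HepG2, harvested 24 h post-dose and measured by RT-PCR plus capillary electrophoresis.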
Sequence of Aryl hydrocarbon receptor (Homo sapiens) (P35869 whole entry, looked up): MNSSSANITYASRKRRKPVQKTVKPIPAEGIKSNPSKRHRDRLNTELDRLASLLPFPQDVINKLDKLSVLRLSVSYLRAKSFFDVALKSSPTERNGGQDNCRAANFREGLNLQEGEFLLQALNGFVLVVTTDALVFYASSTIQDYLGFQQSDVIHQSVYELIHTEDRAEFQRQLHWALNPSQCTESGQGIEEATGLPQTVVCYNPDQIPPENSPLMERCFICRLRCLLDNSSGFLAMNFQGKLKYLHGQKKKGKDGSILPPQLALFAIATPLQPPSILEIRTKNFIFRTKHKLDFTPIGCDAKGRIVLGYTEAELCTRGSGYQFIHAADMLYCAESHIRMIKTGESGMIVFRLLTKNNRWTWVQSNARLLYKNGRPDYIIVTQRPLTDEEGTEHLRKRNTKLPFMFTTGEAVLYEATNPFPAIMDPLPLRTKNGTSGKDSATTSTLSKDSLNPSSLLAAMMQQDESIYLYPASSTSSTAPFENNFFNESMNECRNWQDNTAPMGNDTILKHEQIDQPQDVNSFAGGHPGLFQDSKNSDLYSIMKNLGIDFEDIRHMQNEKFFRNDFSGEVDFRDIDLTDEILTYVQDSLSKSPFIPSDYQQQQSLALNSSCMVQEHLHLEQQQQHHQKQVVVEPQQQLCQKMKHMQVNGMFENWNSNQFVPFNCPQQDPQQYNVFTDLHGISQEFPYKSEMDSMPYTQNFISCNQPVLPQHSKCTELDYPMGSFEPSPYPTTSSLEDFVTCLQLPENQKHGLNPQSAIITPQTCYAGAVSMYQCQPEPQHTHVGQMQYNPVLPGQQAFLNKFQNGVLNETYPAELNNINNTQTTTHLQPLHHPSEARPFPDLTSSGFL

Experiment [6] is described as follows: ATG_AP_1_CIS: Attagene CIS-FACTORIAL HepG2 Assay for human Activator Protein 1 (AP-1) (AID 2282931). As to conditions: HepG2 Attagene cis-factorial AP-1 reporter mRNA; actives raise or lower the signal. In outline: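 HepG2 cells transiently transfected with cis-element-driven reporter transcription units, dosed for 24 hours. Reporter mRNA measured by RT-PCR, 6-FAM labelling, HpaI digestion and capillary electrophoresis. Bidirectional fitting against DMSO baseline.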

Experiment [7] in a line: ATG_AP_2_CIS: Attagene CIS-FACTORIAL HepG2 Assay for human Activator Protein 2 (AP-2) (AID 2282932). The following applies: HepG2 AP-2 cis-reporter, Attagene transcription factor profiling; actives raise or lower the signal. In outline:
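Assay in transfected HepG2 with promoter-regulated reporters, 24 h incubation after dosing. Signal is reporter mRNA fluorescence (RT-PCR, capillary electrophoresis), analysed for both increases and decreases relative to DMSO controls.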

Experiment [8] in a line: ATG_BRE_CIS: Attagene CIS-FACTORIAL HepG2 Assay for human Bone Morphogenetic Protein (BMP) Response Element (BRE) (AID 2282933). As to conditions: HepG2 BMP response element reporter, Attagene transcription factor profiling; actives raise or lower the signal. The method in brief:
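Multiplexed cis-reporter assay, HepG2, 24 h exposure. mRNA from reporter units quantified via RT-PCR/CE; DMSO baseline; bidirectional curve fit.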

Experiment [9] deals with Retinoic acid receptor alpha (Homo sapiens) (UniProt P10276). Nature of the experiment: ATG_DR5_RAR_CIS: Attagene CIS-FACTORIAL HepG2 Assay for human Retinoic Acid Receptor Alpha (RARE), DR5 submotif (AID 2282934).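 As to AC50: reporter responds to endogenous RAR alpha beta and gamma in HepG2 not RARA alone.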 The following applies: HepG2 Attagene cis-factorial RARE DR5 reporter, mRNA; actives raise or lower the signal. The method in brief: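 Endpoint fitted in both directions relative to DMSO as negative control. It reflects DR5 cis-element reporter mRNA induction in transiently transfected HepG2 cells, measured 24 h after dosing through RT-PCR and fluorescent capillary electrophoresis.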
Sequence of Retinoic acid receptor alpha (Homo sapiens) (P10276 whole entry, looked up): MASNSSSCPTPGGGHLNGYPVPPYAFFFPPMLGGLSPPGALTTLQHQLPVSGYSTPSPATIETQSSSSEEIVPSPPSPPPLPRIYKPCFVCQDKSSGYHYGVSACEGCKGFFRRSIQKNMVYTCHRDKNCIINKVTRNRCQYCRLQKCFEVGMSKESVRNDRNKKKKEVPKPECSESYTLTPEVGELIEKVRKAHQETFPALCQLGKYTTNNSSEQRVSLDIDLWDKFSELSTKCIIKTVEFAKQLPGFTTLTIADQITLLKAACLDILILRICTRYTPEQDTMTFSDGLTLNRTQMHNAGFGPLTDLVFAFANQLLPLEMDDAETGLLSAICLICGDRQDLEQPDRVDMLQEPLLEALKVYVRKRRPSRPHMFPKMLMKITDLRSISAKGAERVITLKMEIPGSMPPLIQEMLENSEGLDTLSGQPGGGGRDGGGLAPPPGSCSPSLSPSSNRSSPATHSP

A short description of experiment [10]: ATG_E_Box_CIS: Attagene CIS-FACTORIAL HepG2 Assay for human Enhancer Box (E-box) (AID 2282936). As to conditions: HepG2 E-box cis-reporter transcription, actives raise or lower the signal. The method in brief: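 Measured 24 h post-dosing in HepG2 cells transfected with multiple cis-regulated reporter units, signal being reporter mRNA induction detected by fluorescent RT-PCR with capillary electrophoresis; gain or loss fitted against DMSO.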

Experiment [11] in a line: ATG_M_61_CIS: Attagene CIS-FACTORIAL HepG2 Assay for M61 Transcription Factor (Internal Marker) (AID 2282937). The following applies: HepG2 Attagene CIS-FACTORIAL M61 internal marker reporter; actives raise or lower the signal. In outline: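 HepG2 cells transiently transfected with multiplexed cis-promoter reporter units reporting endogenous transcription factor activity, measured 24 h after dosing. Reporter mRNA quantified by RT-PCR and capillary electrophoresis; bidirectional fit against DMSO baseline.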

Experiment [12] is described as follows: ATG_EGR_CIS: Attagene CIS-FACTORIAL HepG2 Assay for human Early Growth Response 1 (EGR1) (AID 2282938). As to conditions: HepG2 Attagene CIS-FACTORIAL EGR reporter mRNA; actives raise or lower the signal. The method in brief: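 HepG2 cells transiently transfected with cis-element-driven multiplexed reporter units, dosed for 24 h. EGR1-element reporter mRNA quantified by RT-PCR, 6-FAM labelling, HpaI digestion and capillary electrophoresis; bidirectional fit versus DMSO.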

Experiment [13] can be described thus: ATG_M_19_CIS: Attagene CIS-FACTORIAL HepG2 Assay for M19 Transcription Factor (Internal Marker) (AID 2282939). The following applies: HepG2 Attagene CIS-FACTORIAL M19 internal marker reporter; actives raise or lower the signal. The method in brief: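 Signals come from fluorescence of labelled reporter-specific PCR fragments resolved by capillary electrophoresis, following 24 h treatment of HepG2 cells transfected with cis-promoter reporter units; activity was fitted in both directions relative to DMSO.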

Experiment [14] is described as follows: ATG_ERE_CIS: Attagene CIS-FACTORIAL HepG2 Assay for Estrogen Response Element (ERE) (AID 2282940). The following applies: HepG2 ERE cis-reporter, Attagene RNA transcript; actives raise or lower the signal. In outline: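 Fluorescence of capillary-separated, FAM-labelled reporter cDNA fragments indicates reporter mRNA levels in HepG2 cells exposed to chemicals for 24 h. Transient transfection with cis-regulated units; data fitted in both directions against DMSO.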

Experiment [15] is described as follows: ATG_Ets_CIS: Attagene CIS-FACTORIAL HepG2 Assay for human Erythroblast Transformation Specific (ETS) (AID 2282941). As to conditions: HepG2 ETS cis-reporter transcription, actives raise or lower the signal. The method in brief:
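Multiplexed reporter transcript profiling: HepG2, 24 h treatment, total RNA to cDNA, PCR, 6-FAM labelling, HpaI cut, capillary electrophoresis. Gain- or loss-of-signal fitted against DMSO.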

The target of experiment [16] is Hepatocyte nuclear factor 3-beta (Homo sapiens) (UniProt Q9Y261). Nature of the experiment: ATG_FoxA2_CIS: Attagene CIS-FACTORIAL HepG2 Assay for human Forkhead box A2 (FOXA2) (AID 2282942). As to conditions: HepG2 cis-reporter transcription factor activity, 24 h; actives raise or lower the signal. In outline: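 HepG2 transiently transfected with a multiplexed cis-promoter reporter library read endogenous FOXA2 activity. After 24 h compound exposure, reporter mRNA was quantified by RT-PCR, HpaI digestion and capillary electrophoresis. Bidirectional fit against DMSO.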
Sequence of Hepatocyte nuclear factor 3-beta (Homo sapiens) (Q9Y261 whole entry, looked up): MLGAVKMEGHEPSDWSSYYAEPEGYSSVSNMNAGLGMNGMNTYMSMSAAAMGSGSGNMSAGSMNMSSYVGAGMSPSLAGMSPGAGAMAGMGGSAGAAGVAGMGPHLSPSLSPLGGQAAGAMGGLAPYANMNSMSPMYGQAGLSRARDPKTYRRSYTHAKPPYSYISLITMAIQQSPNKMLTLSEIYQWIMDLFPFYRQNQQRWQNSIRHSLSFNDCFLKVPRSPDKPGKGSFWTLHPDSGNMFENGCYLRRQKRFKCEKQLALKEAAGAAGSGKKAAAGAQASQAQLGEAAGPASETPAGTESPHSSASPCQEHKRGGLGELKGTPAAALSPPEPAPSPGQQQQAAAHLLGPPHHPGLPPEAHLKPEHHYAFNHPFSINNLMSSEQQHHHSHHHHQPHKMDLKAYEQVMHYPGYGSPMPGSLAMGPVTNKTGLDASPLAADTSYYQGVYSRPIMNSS

Experiment [17] can be described thus: ATG_FoxO_CIS: Attagene CIS-FACTORIAL HepG2 Assay for human Forkhead box O (FoxO) (AID 2282943). The following applies: HepG2 Attagene cis-reporter, FoxO element, mRNA; actives raise or lower the signal. The method in brief:
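Values reflect reporter mRNA induction or loss in HepG2 cells 24 h post-dosing, fitted bidirectionally with DMSO as negative control and baseline. Detection used RT-PCR and fluorescence capillary electrophoresis.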

Experiment [18] in a line: ATG_GATA_CIS: Attagene CIS-FACTORIAL HepG2 Assay for human GATA Binding Protein (AID 2282944). As to conditions: HepG2 GATA cis-element reporter, Attagene multiplex mRNA; actives raise or lower the signal. In outline: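 After transfecting HepG2 cells with multiple cis-regulated reporter units, chemicals are dosed for 24 h; isolated RNA undergoes RT-PCR and fluorescent labeling before capillary electrophoresis, with activity expressed against DMSO.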

Experiment [19] is described as follows: ATG_GLI_CIS: Attagene CIS-FACTORIAL HepG2 Assay for human Zinc Finger Protein GLI1 (AID 2282945). The following applies: HepG2, Attagene cis-factorial reporter mRNA, GLI element; actives raise or lower the signal. The method in brief: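 HepG2 cells transiently transfected with cis-promoter multiplexed reporter units report endogenous transcription factor activity. After 24 h chemical exposure, reporter mRNA was quantified by RT-PCR, 6-FAM labelling, HpaI digestion and capillary electrophoresis, with bidirectional fitting against DMSO.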

Experiment [20] addresses Transcription factor E2F1 (Homo sapiens) (UniProt Q01094). Nature of the experiment: ATG_E2F_CIS: Attagene CIS-FACTORIAL HepG2 Assay for human E2F Transcription Factor 1 (AID 2282935). The following applies: HepG2 Attagene cis-reporter, E2F reporter RNA transcripts; actives raise or lower the signal. The method in brief:
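In this cis-factorial format, endogenous factor activity drives transfected reporters in HepG2; transcripts collected at 24 h are quantified by fluorescence after RT-PCR and capillary separation.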

Each structure is given as a SMILES string. Values joined by “and” are separate entries in the source; they are usually repeats but may differ in a detail not shown here. Equal entries are not always repeated. Where a structure was tested more than once in an assay, its records may differ in their call. Active and inactive are the calls of the source. The calls were made as follows: active = hit-call score of the fitted dose curve at least 0.9, where 1 is the maximum; inactive = score below 0.9.

Sequence of CCAAT/enhancer-binding protein beta (Homo sapiens) (P17676 whole entry, looked up): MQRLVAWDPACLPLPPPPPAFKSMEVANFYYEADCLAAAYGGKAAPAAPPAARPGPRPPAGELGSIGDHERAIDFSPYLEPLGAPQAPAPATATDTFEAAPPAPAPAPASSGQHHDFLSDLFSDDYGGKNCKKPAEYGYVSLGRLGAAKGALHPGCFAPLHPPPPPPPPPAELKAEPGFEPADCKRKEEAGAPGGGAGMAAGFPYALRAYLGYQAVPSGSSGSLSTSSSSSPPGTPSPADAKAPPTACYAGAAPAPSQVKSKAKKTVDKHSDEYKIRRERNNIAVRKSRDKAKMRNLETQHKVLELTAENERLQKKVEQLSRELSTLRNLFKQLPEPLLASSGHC
Sequence of Transcription factor E2F1 (Homo sapiens) (Q01094 whole entry, looked up): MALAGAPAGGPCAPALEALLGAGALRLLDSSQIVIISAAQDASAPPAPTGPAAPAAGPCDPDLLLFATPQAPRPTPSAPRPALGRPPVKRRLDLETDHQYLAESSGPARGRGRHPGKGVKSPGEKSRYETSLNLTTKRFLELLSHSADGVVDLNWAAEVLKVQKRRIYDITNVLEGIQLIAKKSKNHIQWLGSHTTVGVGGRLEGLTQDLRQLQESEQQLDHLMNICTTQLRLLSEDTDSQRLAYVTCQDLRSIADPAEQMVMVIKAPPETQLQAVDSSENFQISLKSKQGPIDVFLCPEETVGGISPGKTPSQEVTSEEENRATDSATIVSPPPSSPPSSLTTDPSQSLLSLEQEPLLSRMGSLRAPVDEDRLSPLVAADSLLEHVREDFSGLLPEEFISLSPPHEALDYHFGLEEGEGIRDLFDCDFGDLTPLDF

Regarding `O=C(O)c1ccccc1-n1cc(C(=O)O)c(=O)c2cc(Nc3c(F)cc(F)cc3Cl)c(Cl)cc21`, the molecule was called inactive in experiment [1], in [2], in experiment [3], in [4], in experiment [5] and in [6]. The result in [7], in [8], in experiment [9], in [10], in experiment [11] and in experiment [12] was inactive. The result in experiment [13], in experiment [14], in experiment [15], in experiment [16], in [17] and in experiment [18] was inactive. Besides, the call in experiment [19] was inactive.

Turning to `CCCOC(=O)c1cc(O)c(O)c(O)c1`, the outcome in experiment [1], in [2], in experiment [4], in [5], in [6] and in experiment [7] was inactive. The outcome in [8], in experiment [9], in [10], in experiment [11], in [12] and in experiment [13] was inactive. Moreover, the outcome in experiment [15], in [16], in experiment [17], in [18] and in [19] was inactive. In addition, the AC50 (commonly the concentration giving half of the maximal activity seen) in [3] is 58.6 µM (active); in experiment [20], 169 µM (active); in experiment [14] it was 12.4 µM (active).

As for `Oc1ccc2ccccc2c1`, the outcome in experiment [1], in experiment [2], in experiment [3], in [6], in [7] and in experiment [8] was inactive. Moreover, the outcome in experiment [9], in experiment [10], in experiment [11], in [13], in experiment [15] and in experiment [16] was inactive. Besides, the result in experiment [17], in experiment [18] and in experiment [19] was inactive. Moreover, the AC50 is 100 µM (active) in experiment [4]; 870 nM (active) and 1.98 µM (active) in experiment [5]; 8.89 µM (active) in experiment [10].

For the molecule `COCC(C)OCC(C)OCC(C)O` (configuration not stated), the molecule was called inactive in [1], in experiment [2], in experiment [3], in experiment [4], in experiment [5] and in [6]. The molecule was classed as inactive in experiment [7], in experiment [8], in experiment [9], in [20], in experiment [10] and in experiment [11]. Moreover, the result in experiment [13], in experiment [14], in experiment [15], in experiment [16], in experiment [17] and in experiment [18] was inactive. Also, the molecule was called inactive in [19].

With `O=c1c(-c2ccc(O)cc2)coc2cc(O)cc(O)c12`, the AC50 in [1] is 27.5 µM (active) and 50.6 µM (active); in [2], 36.5 µM (active) [middle of 4 runs]; in experiment [3] it was 19.1 µM (active) [middle of 4 runs]; in [5] it was 34.3 µM (active); in [7] it was 29.8 µM (active) and 52.6 µM (active); in experiment [9] it was 62.3 µM (active). The result in experiment [1], in [5], in [6], in experiment [7], in experiment [8] and in [9] was inactive. In addition, the call in experiment [20], in experiment [10], in [11], in experiment [13], in [15] and in experiment [16] was inactive. In addition, the outcome in experiment [17], in experiment [18] and in [19] was inactive.
